Laboratory results reported in PubChem BioAssay AID1347072 (National Center for Advancing Translational Sciences (NCATS), 2019).
Hit rate of the full screen: of about 44,000 compounds, fewer than 10 were called active. Roughly 2% stayed inconclusive and do not appear here. The call rests on the fitted dose curve; in most records, active means well fitted curve in the direction sought with a large enough effect; inconclusive means small, poorly fitted or top-dose-only effect, or another doubt; inactive means no such curve, though single readings can be large or run the other way. A selection follows.

Target: Galactokinase (Homo sapiens) (UniProt P51570)
Experiment: qHTS Assay for Inhibitors of Human Galactokinase (GALK): NCGC Sytravon Library Screen
Conditions: recombinant GALK, Kinase-Glo ATP luminescence, 1 h; series mostly up to 57.5 µM
Source text: Inherited deficiency of galactose-1-phosphate uridyltransferase (GALT) can result in a potentially lethal disorder called Classic Galactosemia (OMIM 230400). Several lines of evidence indicate that an elevated level of galactose-1-phosphate (gal-1-p), the product of galactokinase (GALK), is a major, if not sole, pathogenic mechanism in patients with classic galactosemia. Therefore, finding inhibitors of GALK is a potential novel therapy for this inherent metabolic disease and is the long term goal of this project. This screen is run against the NCGC Sytravon compound library collection. GALK (provided by Kent Lai) was assayed using ATP and D-(+)-Galactose (Sigma-Aldrich cat# G0750) as substrates. Promega Kinase-Glo Plus technology was used to detect kinase activity. Reactions with and without GALK were used as negative and positive controls together with Protein Tyrosine Phosphatase CD45 inhibitor (EMD Bioscience cat# 540215) which is shown to inhibit GALK activity. Decrease in activity corresponds to inhibition of the enzyme is the desired outcome for this assay. NIH Molecular Libraries Probe Production Network [MLPCN] NIH Chemical Genomics Center [NCGC] Grant: R03 MH085689-01 PI Name: Kent Lai Ph.D., University of Utah
NCGC Assay Protocol Summary: Three uL/well of ATP-buffer solution (35 uM ATP, 20mM HEPES pH8.0, 5 mM MgCl2, 60 mM NaCl, 1 mM DTT, 0.01% BSA final concentration) was dispensed into 1536-well, assay plates (Greiner, solid white medium-binding plates) with Aurora Discovery BioRAPTR Flying Reagent Dispenser (FRD; Beckton-Dickenson). Compound solution (23 nL) was transferred to the assay plate using the Kalypsys 1536-pin tool. One uL/well GALK-galactose solution (5 nM GALK, 100 uM galactose, 20 mM HEPES pH8.0, 5 mM MgCl2, 60 mM NaCl, 1 mM DTT, 0.01% BSA final concentration) was then added using the FRD yielding a total kinase reaction volume of 4 uL/ well. After 1 hour of room temperature incubation, 4 uL Kinase-Glo Plus reagent was added for a final assay volume of 8 uL/ well. Luminescence was detected with the ViewLux plate reader (Perkin Elmer, Waltham, MA) after 10 min incubation using a 1 sec exposure time and 2x binning.

Chain of Galactokinase (Homo sapiens) (P51570 whole entry, looked up): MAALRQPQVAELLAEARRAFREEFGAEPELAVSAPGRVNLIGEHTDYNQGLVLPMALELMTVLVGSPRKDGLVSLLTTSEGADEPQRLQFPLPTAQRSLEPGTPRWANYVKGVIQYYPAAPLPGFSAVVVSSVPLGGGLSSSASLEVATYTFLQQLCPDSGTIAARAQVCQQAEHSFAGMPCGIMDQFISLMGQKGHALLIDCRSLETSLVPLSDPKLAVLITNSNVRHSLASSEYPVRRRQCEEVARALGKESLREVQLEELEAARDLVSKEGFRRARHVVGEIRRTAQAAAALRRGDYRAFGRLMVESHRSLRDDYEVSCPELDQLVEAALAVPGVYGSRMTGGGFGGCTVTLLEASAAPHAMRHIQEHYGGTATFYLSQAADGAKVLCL

outcome, inactive:
O=S(=O)(NCC(c1ccco1)N1CCOCC1)c1cc(F)ccc1F (configuration not stated)
COc1ccc(-c2nc(C)c(CCNC(=O)c3ccc(C(F)(F)F)cc3)s2)cc1OC
CCOC(=O)c1cccc(NC(=O)C(Cc2ccccc2)NS(=O)(=O)c2cccc3nsnc23)c1 (configuration not stated)
Cc1ccccc1Nc1nn2c(=O)c3ccc(C(=O)NCCc4ccc(Cl)cc4)cc3nc2s1
CCOc1ccc(C(=O)N2CCN(CCc3ccccn3)CC2)cc1
COc1ccccc1CNCc1ccc(C(=O)O)s1
COc1ccccc1CNC(=O)c1ccccc1NC(=O)c1nsc2ccccc12
Cc1sc2ncn(CC(=O)N3CCN(c4ccc(F)cc4)CC3)c(=O)c2c1S(=O)(=O)N1CCN(c2ncccn2)CC1
COc1ccc(OC)c(NC(=O)/C=C/c2ccc(C)o2)c1
Cc1ccc(CNC(=O)CCC(=O)N2Cc3ccccc3Oc3ncccc32)cc1
Cc1nn(CC(=O)NCCc2ccccc2)c(=O)c2c1sc1ccccc12
COc1ccc(OC)c(NC(=O)CN2CCCN(Cc3cc(C)ccc3C)S2(=O)=O)c1
O=C(NCCCN1CCN(c2cccc(Cl)c2)CC1)c1nnc(Cc2ccc(F)cc2Cl)o1
CC1=C(c2ccc(C)c(C)c2)S(=O)(=O)NC1=NCc1ccccc1Cl
COc1ccc(S(=O)(=O)NCCc2cc3ccc(C)c(C)c3[nH]c2=O)cc1
CCc1cccc(C)c1Nc1c(-c2ccc(N(C)C)cc2)nc2ncccn12
COc1ccc(NC(=O)Cn2c(=O)n(Cc3ccc(C(=O)NCc4ccccc4Cl)cc3)c(=O)c3ccccc32)cc1
CCC(=O)Nc1ccc2nc(SCC(=O)N3CCc4ccccc43)sc2c1
Cc1ccc(-n2c3nc(=O)[nH]c(=O)c-3cc3c(Cl)cccc32)cc1
Cc1ccc(SCC(=O)Nc2ccc3oc(-c4ccccc4C)nc3c2)cc1
COc1ccc(NC(=O)CSc2nc3ccccc3n2CC(=O)N2CCCCC2C)cc1 (configuration not stated)
CCOc1ccc(CCNC(=O)CSc2cc(=O)n(C)c3ccc(Cl)cc23)cc1OCC
O=C(Cn1c(=O)n(Cc2ccccc2)c(=O)c2sc3ccccc3c21)Nc1ccccc1F
Cc1cccc2c(=O)cc(CSc3ccccc3NC(=O)C(C)C)[nH]c12
COc1cc(OC)c(OC)cc1/C=C/c1nc2cc3ccccc3cc2c(=O)n1-c1ccc(F)c(Cl)c1
Cc1ccc(C(=O)Nc2nc(-c3ccccc3)ns2)cc1
Cc1ccc(C)c(Cn2c(=O)n(CCC(=O)NCc3ccc4c(c3)OCO4)c(=O)c3sccc32)c1
Cc1ccc(CNS(=O)(=O)c2ccc(C(=O)N(C)C)s2)cc1
O=C(NCc1ccc2c(c1)CCN2C(=O)c1ccccc1)Nc1cc(F)ccc1F
CN(C(=O)CSc1nc2ccccc2n1Cc1ccccc1C#N)c1ccccc1
CCCn1c2ccccc2c2cnn(CC(=O)NCC3CCN(Cc4ccc(C)cc4)CC3)c(=O)c21
COc1ccc(-c2noc(CSc3nnc(-c4ccccc4)n3-c3ccc(F)cc3)n2)c(OC)c1
Cc1nnc(NC(=O)CSc2nc3c([nH]c4ccccc43)c(=O)n2-c2cccc(Cl)c2)s1
CCOc1ccc(CCNC(=O)c2cc3c(=O)n(C)c4ccccc4c3n2C)cc1
O=C(CSc1nc2c(c(=O)[nH]1)CN(Cc1ccc(F)cc1)CC2)Nc1ccccc1Cl
O=C(Cc1ccc(Cl)cc1)NCC(c1cccs1)S(=O)(=O)c1ccc(Cl)cc1 (configuration not stated)
O=C(Nc1ccc(Br)cc1)c1ccc(Br)c(S(=O)(=O)NCc2ccccc2)c1
Cc1ccc(-c2cn3c(n2)sc2cc(C(=O)NCc4cccs4)ccc23)c(C)c1
CCc1ccccc1NC(=O)c1ccc(F)c(S(=O)(=O)NC2CCCCCC2)c1
CCc1cccc(NC(=O)CSc2nccn2C)c1
COc1ccc(CCNc2ncnc3c2cnn3-c2ccc(C)cc2)cc1
Cc1cccc(-c2nc(SCc3ccc(Br)cc3)n3[nH]c(=O)cc3n2)c1
CC(CCCc1ccccc1)NC(=O)c1nn(-c2ccc(Cl)cc2)nc1CO (configuration not stated)
COc1ccc(CNc2nc(-c3ccc(Cl)cc3)cc(C(F)(F)F)n2)cc1
CCn1cc(CCC(=O)NCc2ccc(F)cc2)c2ccccc21
CCN(c1ccc(Cl)cc1)S(=O)(=O)c1nnc(NC(=O)c2ccco2)s1
CCc1nn(CC(=O)Nc2cccc(C)c2C)c(=O)c2cc3sccc3n12
Cc1c(Cl)cccc1NC(=O)C1CCCN(C(=O)c2cnn(-c3ccccc3)c2-n2cccc2)C1 (configuration not stated)
CCc1ccccc1OCCSc1nc(-c2cccs2)nc2cc(=O)[nH]n12
COc1ccc2cc(-c3nc(Cl)c4c5c(sc4n3)CC(C)CC5)c(=O)oc2c1 (configuration not stated)
Cc1ccc2cccc(NC(=O)C(C)Oc3ccc(C)c(C)c3)c2n1 (configuration not stated)
CCCCc1nn2c(=O)cc(COC(=O)c3ccccc3NC(=O)C(C)(C)C)nc2s1
O=C(CSc1nc(=O)[nH]c2c1CCCC2)Nc1cc(C(F)(F)F)ccc1Cl
CC(NC(=O)c1cc2c(=O)n3ccccc3nc2n(C(C)C)c1=N)c1ccccc1 (configuration not stated)
COc1ccccc1CNS(=O)(=O)c1cc(Br)cc2c1N(C(C)=O)C(C)C2 (configuration not stated)
Cn1c(=O)cc(OCC(=O)N2CCN(c3ccccc3F)CC2)c2ccccc21
COc1ccc(CNC(=O)CCc2c(C)nn(-c3ccc(N4CCCC4)nn3)c2C)cc1
O=S(=O)(NCCS(=O)(=O)N1CCN(c2ccccc2)CC1)c1ccc(Cl)cc1
CCCN1CCN(CCCNC(=O)c2ccc3nc(Cc4ccccc4)oc3c2)CC1
CCN(Cc1ccccc1)C(=O)c1cn(-c2cccc(OC)c2)c(=O)c2ccccc12
COc1ccc(NS(=O)(=O)c2cc3c4c(c2)CC(=O)N4CCC3)cc1Cl
CC(=O)N1CCCc2ccc(NS(=O)(=O)c3ccc(F)cc3F)cc21
